The values below come from PubChem BioAssay (NCI).

A short description of test [1]: NCI Yeast Anticancer Drug Screen. Data for the rad50 strain (AID 155).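 Note: 0% = growth of vehicle-only cultures of the same strain.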 Conditions: S. cerevisiae rad50 strain growth inhibition, active compounds read high. A digest of the protocol:
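Compounds were tested on a yeast strain with an engineered DNA damage repair alteration; the reported value is growth inhibition normalised to vehicle treatment.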

Test [2] is described as follows: NCI Yeast Anticancer Drug Screen. Data for the mec2-1 strain (AID 157). Conditions: S. cerevisiae mec2-1 strain, active compounds read high. A digest of the protocol: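 Using mec2-1 yeast: add compound, measure growth, express inhibition versus vehicle-treated cultures.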
The nature of test [3]: NCI Yeast Anticancer Drug Screen. Data for the sgs1 mgt1 strain (AID 161).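 Note: 0% = growth of cultures given vehicle only.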 The note with it: S. cerevisiae sgs1 mgt1 strain, active compounds read high. The gist of the method:
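Compounds are added to genetically altered yeast, and growth is compared with cultures given vehicle alone to give percent inhibition.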

A short description of test [4]: NCI Yeast Anticancer Drug Screen. Data for the cln2 rad14 strain (AID 165).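 Note: 0% = growth equal to vehicle treated cultures.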 The note with it: S. cerevisiae cln2 rad14 strain, active compounds read high. The gist of the method: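 Yeast strain cln2 rad14, bearing defects in cell cycle control and DNA repair, serves as the test system; values reflect growth inhibition compared with vehicle.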
A short description of test [5]: NCI Yeast Anticancer Drug Screen. Data for the mlh1 rad18 strain (AID 175). The note with it: S. cerevisiae mlh1 rad18 strain growth inhibition, active compounds read high. A digest of the protocol: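 Steps: expose repair-defective yeast to compound; measure growth; express inhibition against vehicle-treated controls.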
Test [6] can be described thus: NCI Yeast Anticancer Drug Screen. Data for the bub3 strain (AID 167). Conditions: S. cerevisiae bub3 mutant strain, active compounds read high. A digest of the protocol:
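Growth of a checkpoint-deficient yeast mutant is measured after compound exposure. Values represent inhibition relative to vehicle.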

Where [7] appears, read: at 5.0 µM (retest, dose inferred, filed as 0.5).
The mark [8] stands for this setting: at 50.0 µM (retest, dose inferred, filed as 5.0).

The structures appear in SMILES notation. About 79,000 compounds went through this panel and 15% of them were active in at least one assay; those are over-represented in the sample as a whole. A number with no mark means an inactive call. Active and inactive are the calls of the source. Cut-off read from the data, not from the text of the source: active = growth inhibition above about 70%; inactive = the rest.

As for `CC(C)(C)CC(C)(C)c1ccc(O)c(O)c1`, the growth inhibition in test [1] (setting [7]) is 96% (active); in test [1] (setting [8]) it was 99% (active); in test [1] (at 50.0 µM) it was 93.3% (active); in test [2] (setting [7]) it was 100% (active); in test [2] (setting [8]), 99% (active); in test [2] (at 50.0 µM), 94.2% (active). Also, the growth inhibition in test [3] (setting [7]) was 98% (active); in test [3] (setting [8]) it was 99% (active); in test [3] (at 50.0 µM), 94.5% (active); in test [4] (setting [7]) it was 55%; in test [4] (setting [8]) it was 99% (active); in test [4] (at 50.0 µM), 92.3% (active). The growth inhibition in test [5] (setting [7]) was 100% (active); in test [5] (setting [8]) it was 99% (active); in test [5] (at 50.0 µM) it was 93.2% (active).

In the case of `O=C1Nc2ccccc2NC(=O)C(=C(c2ccccc2)c2ccccc2)C1=C(c1ccccc1)c1ccccc1`, the growth inhibition in test [1] (setting [7]) is 95% (active); in test [1] (setting [8]) it was 96% (active); in test [1] (at 50.0 µM), 46.9%; in test [2] (setting [7]) it was 94% (active); in test [2] (setting [8]), 97% (active); in test [2] (at 50.0 µM), 97.8% (active). Also, the growth inhibition was 96% (active) in test [3] (setting [7]); 98% (active) in test [3] (setting [8]); 53.1% in test [3] (at 50.0 µM); 92% (active) in test [4] (setting [7]); 96% (active) in test [4] (setting [8]); 97.5% (active) in test [4] (at 50.0 µM). The growth inhibition in test [6] (setting [7]) was 95% (active); in test [6] (setting [8]) it was 97% (active); in test [6] (at 50.0 µM), 98% (active); in test [5] (setting [7]), 96% (active); in test [5] (setting [8]) it was 96% (active); in test [5] (at 50.0 µM), 43.9%.

For the compound `C(C#Cc1ccccc1)#CCc1ccccc1`, the growth inhibition in test [1] (setting [7]) is 2%; in test [1] (setting [8]), 17%; in test [1] (at 50.0 µM) it was 19%; in test [2] (setting [7]), 7%; in test [2] (setting [8]), 16%; in test [2] (at 50.0 µM) it was 28.9%. Besides, the growth inhibition in test [3] (setting [7]) was 1%; in test [3] (setting [8]), 39%; in test [3] (at 50.0 µM), 54.6%; in test [4] (setting [7]) it was 1%; in test [4] (setting [8]), 7%; in test [4] (at 50.0 µM) it was 6.5%. The growth inhibition in test [6] (setting [7]) is 1%; in test [6] (setting [8]), 13%; in test [6] (at 50.0 µM), 47.2%; in test [5] (setting [7]), -1%; in test [5] (setting [8]) it was 21%; in test [5] (at 50.0 µM), 74.1% (active).

Consider `CN(C)c1ccc(/C=C\c2c3ccccc3cc[n+]2[O-])cc1`, for which the growth inhibition was -4% in test [1] (setting [7]); -1% in test [1] (setting [8]); 70% in test [1] (at 50.0 µM); -5% in test [2] (setting [7]); 0% in test [2] (setting [8]); 3% in test [2] (at 50.0 µM). Further, the growth inhibition is 0% in test [3] (setting [7]); -12% in test [3] (setting [8]); 17.9% in test [3] (at 50.0 µM); -5% in test [4] (setting [7]); -5% in test [4] (setting [8]); -10.2% in test [4] (at 50.0 µM). In addition, the growth inhibition in test [6] (setting [7]) is -6%; in test [6] (setting [8]), -11%; in test [6] (at 50.0 µM), 21%; in test [5] (setting [7]) it was -10%; in test [5] (setting [8]), 8%; in test [5] (at 50.0 µM), 14.8%.

`CC(=O)/C(=C\c1ccccc1Cl)C(=O)CCN(C)C`: the growth inhibition is -35% in test [1] (setting [7]); 93% (active) in test [1] (setting [8]); 37.4% in test [1] (at 50.0 µM); 8% in test [2] (setting [7]); 96% (active) in test [2] (setting [8]); 38.1% in test [2] (at 50.0 µM). Further, the growth inhibition is 0% in test [3] (setting [7]); 94% (active) in test [3] (setting [8]); 74% (active) in test [3] (at 50.0 µM); 6% in test [4] (setting [7]); 97% (active) in test [4] (setting [8]); 20.6% in test [4] (at 50.0 µM). Further, the growth inhibition in test [6] (setting [7]) was 7%; in test [6] (setting [8]), 97% (active); in test [6] (at 50.0 µM), 18.4%; in test [5] (setting [7]), -17%; in test [5] (setting [8]), 97% (active); in test [5] (at 50.0 µM), 80.8% (active).

As to `CC#CS(=O)(=O)c1ccccc1`, the growth inhibition in test [1] (setting [7]) was 1%; in test [1] (setting [8]), 40%; in test [1] (at 50.0 µM), 74.7% (active); in test [2] (setting [7]) it was -1%; in test [2] (setting [8]) it was 52%; in test [2] (at 50.0 µM), 85.5% (active). Moreover, the growth inhibition was 10% in test [3] (setting [7]); 81% (active) in test [3] (setting [8]); 80.7% (active) in test [3] (at 50.0 µM); 3% in test [4] (setting [7]); 23% in test [4] (setting [8]); 13.9% in test [4] (at 50.0 µM). Besides, the growth inhibition is 0% in test [6] (setting [7]); 19% in test [6] (setting [8]); 6.35% in test [6] (at 50.0 µM); 36% in test [5] (setting [7]); 87% (active) in test [5] (setting [8]); 66.6% in test [5] (at 50.0 µM).

Consider `CC1(C)CC([P+](c2ccccc2)(c2ccccc2)c2ccccc2)=NN1`, for which the growth inhibition in test [1] (setting [7]) is 66%; in test [1] (setting [8]), 91% (active); in test [1] (at 50.0 µM), 76.2% (active); in test [2] (setting [7]), 41%; in test [2] (setting [8]) it was 84% (active); in test [2] (at 50.0 µM), 77.5% (active). For the same compound, the growth inhibition in test [3] (setting [7]) was 60%; in test [3] (setting [8]) it was 89% (active); in test [3] (at 50.0 µM), 79.5% (active); in test [4] (setting [7]), 48%; in test [4] (setting [8]), 81% (active); in test [4] (at 50.0 µM), 46%. Also, the growth inhibition in test [5] (setting [7]) was 56%; in test [5] (setting [8]) it was 83% (active); in test [5] (at 50.0 µM), 79.5% (active).

For `O=C(NCCCCCCNC(=O)n1cc(F)c(=O)[nH]c1=O)NCCCOCCOCCOCCOCCOCCOCCOCCOCCOCCOCCOCCOCCOCCOCCOCCOCCOCCOCCOCCOCCOCCCNC(=O)C(O)C(O)C(O)C(O)CO` (centres undefined), the growth inhibition was 6% in test [1] (setting [7]); 31% in test [1] (setting [8]); 42.2% in test [1] (at 50.0 µM); 4% in test [2] (setting [7]); 60% in test [2] (setting [8]); 82% (active) in test [2] (at 50.0 µM). In addition, the growth inhibition was 23% in test [3] (setting [7]); 87% (active) in test [3] (setting [8]); 76.8% (active) in test [3] (at 50.0 µM); 33% in test [4] (setting [7]); 8% in test [4] (setting [8]); 24.4% in test [4] (at 50.0 µM). The growth inhibition was 11% in test [6] (setting [7]); 34% in test [6] (setting [8]); -4.9% in test [6] (at 50.0 µM); 7% in test [5] (setting [7]); 35% in test [5] (setting [8]); -10.8% in test [5] (at 50.0 µM).

Turning to `Cc1[nH]c2ccccc2c1C(c1ccccc1)c1c(C)[nH]c2ccccc12`, the growth inhibition is 2% in test [1] (setting [7]); 92% (active) in test [1] (setting [8]); 71.6% (active) in test [1] (at 50.0 µM); 1% in test [2] (setting [7]); 98% (active) in test [2] (setting [8]); 83% (active) in test [2] (at 50.0 µM). Further, the growth inhibition in test [3] (setting [7]) is 10%; in test [3] (setting [8]), 97% (active); in test [3] (at 50.0 µM), 87.2% (active); in test [4] (setting [7]) it was 0%; in test [4] (setting [8]), 97% (active); in test [4] (at 50.0 µM) it was 81% (active). The growth inhibition in test [6] (setting [7]) was -1%; in test [6] (setting [8]), 97% (active); in test [6] (at 50.0 µM), 83.5% (active); in test [5] (setting [7]), 20%; in test [5] (setting [8]) it was 97% (active); in test [5] (at 50.0 µM) it was 94.7% (active).

Regarding `Cc1ccc(S(=O)(=O)Nc2ccc3c(c2)Cc2cc([N+](=O)[O-])ccc2-3)cc1`, the growth inhibition in test [1] (setting [7]) was 45%; in test [1] (setting [8]) it was 60%; in test [1] (at 50.0 µM), 78% (active); in test [2] (setting [7]) it was 24%; in test [2] (setting [8]), 58%; in test [2] (at 50.0 µM) it was 45.8%. The growth inhibition is 42% in test [3] (setting [7]); 62% in test [3] (setting [8]); 67.2% in test [3] (at 50.0 µM); 45% in test [4] (setting [7]); 52% in test [4] (setting [8]); 48.3% in test [4] (at 50.0 µM). In addition, the growth inhibition was 57% in test [6] (setting [7]); 63% in test [6] (setting [8]); 59.2% in test [6] (at 50.0 µM); 58% in test [5] (setting [7]); 69% in test [5] (setting [8]); 81.3% (active) in test [5] (at 50.0 µM).
